From PubChem BioAssay (Tox21) come the findings set out here.

The source made the active and inactive calls. Calls come from the whole dose curve; as a rule, active = well fitted curve in the direction sought with a large enough effect in the repeat runs; inconclusive = weak or mixed curves; inactive = flat fitted curve, though single readings scatter.
% is set by controls: 0 for no effect and ±100 for the full control effect.

A short description of this experiment: qHTS assay to test for compound auto fluorescence at 460 nm (blue) in HEK293 cells (AID 720678). To be noted: blue autofluorescence 405/460 nm; series mostly up to 46 µM; fluorescence, % of triamterene: at the top concentration. An excerpt: National Center for Advancing Translational Sciences [NCATS]
NIH Chemical Genomics Center [NCGC]
U.S. Environmental Protection Agency [EPA]
National Institutes of Environmental Health Sciences [NIEHS]
National Toxicology Program [NTP]
U.S. Food and Drug Administration [FDA]
Compound auto fluorescence often interferes with screening of the compound library against various biological targets and signaling pathways. Some of these compounds may have fluorophoric properties. Such properties may interfere with the assay outputs resulting in false positives and/or negatives. To decrease such complications and ensure the compound activities are relevant in terms of biological response, the Tox21 10K compound library was screened for auto fluorescence.
From the fluorophores used as reporter signals in our screening assays, the auto fluorescence equivalencies of compounds against three fluorophores have been evaluated: Triamterene, Fluorescein and Rose Bengal sodium for blue, green and red fluorescence, respectively. The fluorescence intensities were measured using Excitation/Emission wavelengths at 405/460nm, 485/535nm and 540/590nm for blue, green and red labels, respectively. This assay includes the blue fluorescence data.
Tox21 Assay Protocol Summary:
2,000 HEK293 cells in 5 uL of culture medium containing 10% dialyzed FBS per well were dispensed into black wall/clear bottom 1536-well plates using a Multidrop Combi Dispenser (Thermo Scientific). The assay plates were incubated for 4-5 hr at 37C to allow cell attachment to the well bottom, followed by the transfer of 23 nL compound or DMSO vehicle by a pintool work station (Kalypsys, San Diego, CA). After the assay plates were incubated overnight at 37C and 5% CO2, fluorescence intensities in the assay plates were measured by an Envision (PerkinElmer, Shelton, CT) plate reader using three labels for measuring blue, green and red fluorescence at […] 460, 535 and 590nm respectively.
As to `CC(=O)[C@@]1(O)CC[C@H]2[C@@H]3CCC4=CC(=O)CC[C@]4(C)C3(F)[C@@H](O)C[C@@]21C` (stereo not given in full), the “fluorescence, % of triamterene” value was -0.0335% (inactive).
Same read-out and setting: as for `Oc1ccc2c3c1O[C@H]1[C@@H](O)C=C[C@H]4[C@H](C2)NCC[C@@]341`, the figure is 0.0536% (inactive); as for `Cc1nnc2n1-c1sc(CCc3ccc(CC(C)C)cc3)cc1C(c1ccccc1Cl)=NC2C` (stereo not given), 0.228% (inactive); as for `O=C1CCCCC1CN1CCCCC1` (stereo not given), -0.0248% (inactive).
On the same count and under the same terms, the result for `CCCC(C)(COC(N)=O)COC(=O)NC1CC1` (stereo not given) reads -0.0124% (inactive); that for `CCC1(C)CC(=O)NC(=O)C1`, -0.0983% [at 18.6 µM] (inactive).
With `CCCCC[C@@H](O)C1C(=O)OC(C)[C@H](O)/C=C/C=C/C=C/C=C/C=C(\C)C(O)C(O)C(O)C[C@H](O)C[C@H](O)C[C@H](O)C[C@H](O)C[C@@H]1O` (stereo not given in full), the Potency entry was “inactive”.
As for `CCc1cc(OC)c(C[C@@H](C)N)cc1OC`, the “fluorescence, % of triamterene” value was -0.0035% [at 95.7 µM] (inactive).
Same read-out and setting: the result for `CC(C)[C@H]1C(=O)N2CCC[C@H]2[C@]2(O)O[C@](NC(=O)[C@@H]3C[C@@H]4c5cccc6[nH]cc(c56)C[C@H]4N(C)C3)(C(C)C)C(=O)N12` reads 2.08% (inactive).
For `CN(C)CCCCCCN(C)C`, the “fluorescence, % of triamterene” value was 0.019% [at 91.3 µM] (inactive).
Turning to `CCC1(c2ccccc2)C(=O)NC(=O)N(C(=O)c2ccccc2)C1=O` (stereo not given), the “fluorescence, % of triamterene” value was -0.057% (inactive).
As to `C[C@]12CC[C@H](OS(=O)(=O)O)CC1=CC[C@@H]1[C@@H]2CC[C@]2(C)C(=O)CC[C@@H]12`, the “fluorescence, % of triamterene” value is -0.111% (inactive).
For `CC(C)(O)[C@@H]1[C@H]2OC(=O)[C@@H]1[C@]1(O)C[C@H]3O[C@]34C(=O)O[C@H]2[C@]14C`, the Potency result was “inactive”.
Consider `CC[N+](C)(CC)CCOC(=O)C(O)(c1ccccc1)c1ccccc1`, for which the “fluorescence, % of triamterene” value is -0.118% (inactive).
On the same count and under the same terms, as for `CCC(C)(S(=O)(=O)CC)S(=O)(=O)CC`, the figure is 0.0465% (inactive); as for `COC(=O)[C@@H]1[C@H]2CC[C@@H](C[C@H]1OC(=O)c1ccccc1)N2C`, 0.139% (inactive); as for `Cc1nnc2n1-c1ccc(Cl)cc1C(c1ccccc1Cl)=NC2`, 0.541% (inactive).
On the same count and under the same terms, as for `COC([CH2][Hg])CNC(=O)c1ccccc1OCC(=O)O` (stereo not given), the figure is 0.139% (inactive); as for `CCC1C(C)=NN=C(c2ccc(OC)c(OC)c2)c2cc(OC)c(OC)cc21` (stereo not given), 0.0441% (inactive).
For the compound `Cc1ccc2ccccc2c1C`, the Potency result is “inactive”.
Take `O=C(Nc1ccccc1-c1ccc(Cl)cc1)c1cccnc1Cl`: the “fluorescence, % of triamterene” value was -0.399% [at 95.7 µM] (inactive).
Turning to `c1ccccc1`, the “fluorescence, % of triamterene” value was 0.0143% [at 91.3 µM] (inactive).
Same read-out and setting: as for `CC(C)=CCN1CC[C@]2(C)c3cc(O)ccc3C[C@H]1[C@H]2C`, the figure is -0.0341% [at 91.3 µM] (inactive).
As for `O=C(O)/C=C\C(=O)O`, the Potency entry was “inactive”.
Turning to `CC(C)C[C@H](CN)CC(=O)O`, the “fluorescence, % of triamterene” value is -0.121% (inactive).
The same measure, in the same setting: the result for `S=C(S)N1CCNCC1` reads -0.0457% (inactive); that for `CC(=O)OCC(=O)[C@H]1CC[C@H]2[C@@H]3CC[C@H]4C[C@H](O)CC[C@]4(C)[C@H]3C(=O)C[C@]12C`, -0.126% [at 18.6 µM] (inactive); that for `CCCCCc1cc(O)c2c(c1)OC(C)(C)c1ccc(C)cc1-2`, 0.111% (inactive).
Consider `Cc1ccc(O)cc1C`, for which the Potency result is “inactive”.
In the case of `CN[C@@H]1C[C@@H](c2ccc(Cl)c(Cl)c2)c2ccccc21`, the “fluorescence, % of triamterene” value was 0.0022% (inactive).
Same read-out and setting: the result for `O=[N+]([O-])c1cc(I)c(O)c(I)c1` reads -0.482% (inactive).
With `CCCCCCC(=O)O[C@H]1CC[C@H]2[C@@H]3CC[C@H]4CC(=O)C=C(C)[C@]4(C)[C@H]3CC[C@]12C`, the “fluorescence, % of triamterene” value is -0.144% (inactive).
On the same count and under the same terms, the result for `CCNCC(O)c1cccc(O)c1` (stereo not given) reads 0.267% [at 18.6 µM] (inactive); that for `COc1ccc2c3c1O[C@H]1C(=O)CC[C@H]4[C@@H](C2)N(C)CC[C@]314`, -0.0453% (inactive); that for `O[C@H]1[C@H]2[C@H](O)CCCN2C[C@H]1O`, -0.0237% (inactive).
In the case of `C[C@]12CC[C@H]3[C@@H](CCC4=C(Cl)C(=O)CC[C@@]43C)[C@@H]1CC[C@@H]2O`, the “fluorescence, % of triamterene” value was 0.0236% (inactive).
On the same count and under the same terms, the result for `CCN(CC)C(=O)N[C@H]1C[C@@H]2c3cccc4[nH]cc(c34)C[C@H]2N(C)C1` reads 1.09% (inactive); that for `CNC(C)CC1CCCCC1` (stereo not given), 0.0114% (inactive); that for `C#CC(C)(O)CC` (stereo not given), 0.027% (inactive).
Same read-out and setting: as for `CCCCc1ccc(C(=O)O)nc1`, the figure is -0.168% (inactive).
